GSH bead fluor: compound fluorescence on glutathione beads, profiling panel, artefact control, biophysical, 488/530 nm, flow cytometry. GSH beads flow cytometry, compound fluorescence 488/530 nm; stronger effect = higher value. fluorescence (KMESF) at 10 µM. 190,000 tested, 0.25% active; in the data active = fluorescence above about 89;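 note: glutathione beads carrying GST-tagged Bcl family fusion proteins plus one bare bead set; values are compound well signal with DMSO vehicle wells as background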
RGS7-Gao reg: RGS7-Galphao binding modulators, primary screen, biochemical, multiplexed bead flow cytometry; actives lie on both sides; binding response (% of control), % at 10 µM; 220,000 tested, 0.35% active; in the data active = binding response below about 49% or above about 150%; inconclusive = no clear call, values can overlap the other calls; inactive = in between;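 note: fluorescent Galphao held in activated GDP-AlF4 state binding bead-coupled RGS7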
Target sequence (P09471 whole entry, looked up): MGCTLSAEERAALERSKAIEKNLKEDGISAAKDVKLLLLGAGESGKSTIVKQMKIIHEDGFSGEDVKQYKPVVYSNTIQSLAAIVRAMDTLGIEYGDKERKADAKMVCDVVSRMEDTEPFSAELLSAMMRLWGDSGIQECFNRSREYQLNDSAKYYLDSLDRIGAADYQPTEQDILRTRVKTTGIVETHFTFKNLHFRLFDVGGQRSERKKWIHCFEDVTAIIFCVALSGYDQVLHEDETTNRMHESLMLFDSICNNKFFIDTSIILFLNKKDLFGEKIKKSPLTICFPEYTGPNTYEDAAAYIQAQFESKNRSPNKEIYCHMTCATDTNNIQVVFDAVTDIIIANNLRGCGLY
RGS16-Gao HTS: modulators of RGS16 binding to Galphao, primary screen, biochemical, human proteins, multiplexed bead flow cytometry. bead-based flow cytometry RGS16-Galphao binding, fluorescence; actives lie on both sides. binding response (% of control), % at 10 µM. 220,000 tested, 0.38% active; call rule not given here;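 note: Galphao activated by GDP with aluminum fluoride before binding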
RGS8-Gao: RGS8-Galphao binding modulators, primary screen, biochemical, multiplexed bead flow cytometry | Guanine nucleotide-binding protein G(o) subunit alpha (Homo sapiens), P09471 | actives lie on both sides | response (percent of control binding), % at 10 µM | 220,000 tested, 0.34% active | AID 1423, 2008; in the data active = response below about 60% or above about 140%; inactive = in between;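 note: Galphao activated as the GDP aluminium fluoride complex binding bead-coupled RGS8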
RGS4-Gao reg: modulators of RGS4 binding to Galphao, primary screen, biochemical, multiplexed bead flow cytometry | actives lie on both sides | binding response (% of control), % at 10 µM | AID 1415, 2008 | 220,000 tested, 0.33% active; in the data active = binding response below about 49% or above about 150%; inactive = in between;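 note: fluorescent Galphao activated with aluminum fluoride binding bead-coupled RGS4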
Avidin bead fluor: green autofluorescence of compounds with avidin beads – biophysical, 488/530 nm, flow cytometry, artefact control, profiling panel. compound fluorescence 488/530 nm; stronger effect = higher value. fluorescence (KMESF) at 10 µM. 220,000 tested, 0.38% active; in the data active = fluorescence above about 47
An asterisk follows results filed as active; u = inconclusive; x = not tested or not shown; ! = not active in a repeat; [ ] = dose if it differs, or a comment. The list is not random: actives were taken first. Their share in the collection is about 1.2%.

SMILES	GSH bead fluor	RGS7-Gao reg	RGS16-Gao HTS	RGS8-Gao	RGS4-Gao reg	Avidin bead fluor
Cc1ccccc1Nc1nc(N)nc(CSc2nc3ccccc3c(=O)n2C)n1	11	96	99	100	98	8
CCOc1cccc(CN2CCN(Cc3ccc(C)o3)C(CCO)C2)c1O (stereo unspecified)	8	98	100	101	102	8
CC(=O)N1CCC(C(=O)Nc2ccccc2)(N(Cc2ccccc2)C(=O)c2cccnc2)CC1	267*	100	106	104	102	8
COc1cc(/C=C2\C(=O)N(c3ccc(NC(C)=O)cc3)N=C2c2ccccc2)ccc1O	15	u	104	93	133	131*
CCOC(=O)Nc1c(C(=O)OC)[nH]c2cccc(OC)c12	28	120	125	103	122	57*
CCOC(=O)N1CCN(Cc2cc(=O)oc3ccc(Cl)cc23)CC1	267*	102	102	102	102	7
COc1ccc(N(C(=O)Cn2nnc3ccccc32)C(C(=O)NCc2ccco2)c2ccc(C)o2)cc1 (stereo unspecified)	252*	102	85	100	99	6
O=C(NCc1ccccc1)c1c[nH]c2cc3c(cc2c1=O)OCCO3	89*	96	74	92	92	5
O=c1c2ccccc2ncn1-c1ccccc1C(F)(F)F	15	91	42	81	94	6
O=C(CSc1nnc(-c2ccncc2)o1)N1CCc2ccccc2C1	12	110	110	105	102	47*
CC(C)(C)c1ccc(C(=O)NNC(=O)c2cccc(Br)c2)cc1	32	146	107	108	118	65*
CN1CCN(Cc2cc(=O)oc3ccc(Cl)cc23)CC1	7	103	103	100	105	8
Nc1c(C(=O)C2CC2)sc2nc(-c3ccccc3)cc(C(F)(F)F)c12	126*	92	89	95	90	5
CCOC(=O)c1c(C)[nH]c(C(=O)Cn2nnc(-c3ccccc3)n2)c1C	265*	105	104	98	105	18
O=C(Cn1nc(Cc2cccnc2)c2ccccc2c1=O)Nc1cccnc1Cl	14	91	15	81	88	5
O=C1S/C(=C\c2ccc(N3CCOCC3)o2)C(=O)N1Cc1ccc(F)cc1	15	153*[activator]	386	124	165*[activator]	31
Cc1onc(-c2ccccc2)c1CNS(=O)(=O)c1cccc(Br)c1	x	u	104	102	100	2
O=c1c2ccccc2cnn1Cc1n[nH]c(=S)n1-c1ccccc1Cl	12	103	84	99	100	11
CC1(C)CC(=O)C(C=NCCN2CCN(C(=O)CCl)CC2)=C(O)C1	x	u	101	101	101	3
COc1cccc(OC)c1OCCCCN1CCCC1	15	107	95	100	98	56*
CC(CNCC1CCCO1)COc1ccccc1 (stereo unspecified)	35	108	175	123	113	3
CC1CCCCC1NC(=S)NC(=O)c1cccs1 (stereo unspecified)	x	u	99	99	101	x
O=C1CSc2ccc(C(=O)NCC(c3ccco3)N3CCCCC3)cc2N1 (stereo unspecified)	71	113	77	84	94	50*
CCOc1ccc(CN2CCN(Cc3cccn3-c3nccs3)CC2CCO)cc1 (stereo unspecified)	x	u	108	101	114	7
O=S(=O)(c1ccc(Br)s1)N1CCc2ccccc2C1	26	128	117	106	142	48*
SMILES	GSH bead fluor	RGS7-Gao reg	RGS16-Gao HTS	RGS8-Gao	RGS4-Gao reg	Avidin bead fluor
Cc1ccc(/C=N/n2c(C)nc3ccccc3c2=O)s1	13	u	103	101	100	13
Cc1cc(C)c(S(=O)(=O)N2CCCCC2)c(C)c1N(C)S(=O)(=O)c1ccccc1	8	102	101	102	104	10
COC(=O)COc1cc(C)cc2oc(=O)c(CC(=O)OC)c(C)c12	24	99	94	96	91	60*
Cc1ccc2nc(-c3cc(N)cc(N)c3)oc2c1	18	80	88	93	84	29
CC(=O)NCC(=O)OCC(=O)c1ccc(Br)cc1	6	96	96	99	98	15
COc1cc(-c2nnc(Sc3ccc(C(F)(F)F)cc3[N+](=O)[O-])o2)cc(OC)c1OC	19	106	103	103	106	72*
C=CCN1C(=O)C2(NNc3ccccc3O2)c2ccccc21 (stereo unspecified)	37	99	102	101	100	10
CC1(C)CC(=O)C=C(Nc2ccccc2F)C1	267*	101	107	103	106	8
CC(CC(=O)Nc1cccnc1)c1ccccc1 (stereo unspecified)	16	u	98	95	95	8
Cc1ccc(NC(=O)CN2C(=O)N/C(=C/c3cccn3-c3ccc(C(=O)O)cc3)C2=O)cc1	4	-13*	7	28*	26*	-5
Cc1c2cc(O)c(=O)cc-2oc2cc(O)c(O)cc12	x	-4.9*!	90	31*!	25*!	6
Cc1ccc(CS(=O)(=O)c2ccc(C(=O)N3CCN(c4ccccn4)CC3)cc2[N+](=O)[O-])cc1	20	100	36	89	100	60*
COc1ccc(C(=O)Nn2c(SCc3ccc([N+](=O)[O-])cc3)nc3ccccc3c2=O)cc1	16	109	101	104	104	8
CCOC(=O)C(C)Sc1ncc(-c2ccc(Cl)cc2)cn1 (stereo unspecified)	33	97	76	90	95	28
CCCCN1CC(O)=C(c2nc3ccccc3s2)C1=N	25	133	113	103	105	110*
CCOC(=O)c1sc(NC(=O)CSc2nc(C)cc(C)n2)c(C#N)c1C	13	108	105	102	106	49*
Cc1cccc(OCC(=O)N(C)CCc2ccccn2)c1	22	105	101	101	101	47*
CN(C)S(=O)(=O)c1cccc(C(=O)OCC(=O)Nc2sccc2C#N)c1	33	-17*	-63*	21*	-59*	-4
COc1cc(-c2nnc(-c3cc(OC)c(OC)c(OC)c3)o2)cc(OC)c1OC	102*	99	101	102	102	5
CCCn1c(=O)[nH]c(=O)c2c1nc(-c1ccc(OC)c(Br)c1)n2CCOC	13	96	95	98	94	13
Fc1ccc(NC(=S)N/N=C/c2ccc(F)c(F)c2)cc1	22	130	110	102	106	80*
Cc1ccc(NC(=O)c2ccc(OC(=O)CCN3C(=O)c4ccccc4C3=O)cc2)cc1	10	106	100	99	96	48*
COC(=O)c1cc(OC)c(OC)c(OC)c1N	259*	108	113	103	110	7
